Measurements from patent US20140271602, “NUCLEOTIDE-SPECIFIC RECOGNITION SEQUENCES FOR DESIGNER TAL EFFECTORS” (THE BROAD INSTITUTE INC., published 2014).

Target: T1, TALE1-NH (CACNA1C site 1 activator) (Xanthomonas (engineered), UniProt P14727 SEQ:1-983)
T1 chain: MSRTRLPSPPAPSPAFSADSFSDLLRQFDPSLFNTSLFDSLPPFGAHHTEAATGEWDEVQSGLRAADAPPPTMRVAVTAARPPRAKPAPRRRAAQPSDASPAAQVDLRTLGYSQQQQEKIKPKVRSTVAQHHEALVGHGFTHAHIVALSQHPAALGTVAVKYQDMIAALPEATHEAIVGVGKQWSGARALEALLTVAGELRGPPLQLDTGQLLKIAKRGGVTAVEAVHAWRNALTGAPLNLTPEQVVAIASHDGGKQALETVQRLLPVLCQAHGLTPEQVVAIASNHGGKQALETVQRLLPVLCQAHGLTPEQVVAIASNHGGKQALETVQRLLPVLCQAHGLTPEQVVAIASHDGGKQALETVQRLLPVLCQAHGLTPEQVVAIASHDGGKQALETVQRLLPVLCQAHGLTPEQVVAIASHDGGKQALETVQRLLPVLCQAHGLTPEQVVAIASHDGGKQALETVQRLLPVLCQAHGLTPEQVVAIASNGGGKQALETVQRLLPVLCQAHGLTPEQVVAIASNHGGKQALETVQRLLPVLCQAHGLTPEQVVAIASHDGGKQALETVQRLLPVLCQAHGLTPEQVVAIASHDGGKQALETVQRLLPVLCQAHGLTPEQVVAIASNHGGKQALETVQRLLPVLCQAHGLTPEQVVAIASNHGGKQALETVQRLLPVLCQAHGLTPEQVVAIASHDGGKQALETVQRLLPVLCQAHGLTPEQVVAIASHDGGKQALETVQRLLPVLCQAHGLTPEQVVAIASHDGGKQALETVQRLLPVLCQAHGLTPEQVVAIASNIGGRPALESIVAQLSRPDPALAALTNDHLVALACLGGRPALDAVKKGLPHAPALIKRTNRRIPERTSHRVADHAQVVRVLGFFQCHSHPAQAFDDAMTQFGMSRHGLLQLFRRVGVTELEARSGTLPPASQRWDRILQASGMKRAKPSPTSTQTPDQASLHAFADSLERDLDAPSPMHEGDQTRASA
Assay: cell_activity; luciferase reporter
Conditions: tags: VP64, 2A-GFP; dsDNA, one strand shown
Method: TALEs using NN, NK, NH, and HN as the G-targeting RVD were synthesized to target two distinct 18 bp target sites in the human CACNA1C locus. Changes in mRNA are measured using qRT-PCR as described previously. VP64, VP64 transcription activation domain. All results are collected from three independent experiments in HEK 293FT cells. Error bars indicate s.e.m.; n=3. FIG. 19(b) discloses SEQ ID NOS 63 and 62, respectively, in order of appearance.
To determine whether NH and HN are suitable replacements for NN as the G-specific RVD, specificity and activity strength of NN, NK, NH, and HN were directly compared. Two 18 bp targets within the CACNA1C locus in the human genome were chosen and four TALEs for each target were constructed, using NN, NK, NH, or HN as the G-targeting RVD (FIG. 19a). […] For each CACNA1C target site, four luciferase reporters were constructed: wild type genomic target, and wild type target with 2, 4, or all guanines mutated into adenines (FIG. 19a, G-to-A reporters), and compared the activity of each TALE using these reporters (FIG. 19a). […] Thus, focus was placed on the RVDs NN, NK, and NH in subsequent experiments to assess their usefulness in modulating transcription at endogenous human genome targets.

Sequence | binding signal
TCAACCCCTGCCGGCCCA | 71.4 % reduction vs wild-type site
TCAACCCCTACCAACCCA | < 10 % of wild-type site activation
